AmpC no deterg: blocks E. coli AmpC beta-lactamase in detergent-free assay | P00811 | Potency, µM (doses to about 57.1 µM), for the others: at the highest dose activity change, negative = inhibition, actives largely listed as inhibitors | AmpC nitrocefin hydrolysis, absorbance 480 nm, 0.0001% Triton | 0.52% of 330,000 active;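 also: plate controls were no compound for no effect and no enzyme for full effect; nearly all actives have a fitted effect of over 20% in size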
Target sequence (P00811 whole entry, looked up): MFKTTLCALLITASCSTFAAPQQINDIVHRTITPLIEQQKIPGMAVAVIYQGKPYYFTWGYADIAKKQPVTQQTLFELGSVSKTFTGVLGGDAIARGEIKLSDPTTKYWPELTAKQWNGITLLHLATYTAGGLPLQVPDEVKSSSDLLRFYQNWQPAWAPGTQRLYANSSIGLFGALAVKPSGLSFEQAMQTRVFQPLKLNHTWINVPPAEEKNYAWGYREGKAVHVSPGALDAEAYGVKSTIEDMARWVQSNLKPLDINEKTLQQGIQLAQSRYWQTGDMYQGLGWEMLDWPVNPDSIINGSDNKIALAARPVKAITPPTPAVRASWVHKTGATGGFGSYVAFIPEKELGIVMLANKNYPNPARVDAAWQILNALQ
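20 mM phosphate pH 7.0 + 0.01% (detergent screen) or 0.0001% Triton X-100; 5.3 nM AmpC reagent; cpd preinc 15 min RT; nitrocefin (800 uM stock) to start; A480 q20 s × 4 min; Activity was normalised to no-enzyme and no-compound control wells.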
SARS PLpro yeast: inhibitors of SARS-CoV papain-like protease in yeast | S. cerevisiae expressing SARS-CoV PLpro, growth rescue | Potency, µM (doses to about 32.9 µM), for inactives: at the top dose activity, positive = growth rescue, hits mostly activators | 0.19% of 330,000 active; calls by dose curve; also: 0% is about no effect; nearly all actives have a fitted effect of over 55% in size
Giardia FBPA inh: inhibitors of Giardia lamblia fructose-1,6-bisphosphate aldolase; AID 2451; 0.71% of 290,000 active; purified Giardia FBPA; Potency, µM (highest dose often 59.6 µM), inactives show at the top dose activity, negative = inhibition, usual class: inhibitors; also: % is scaled to controls: 0 for no effect and ±100 for the full control effect; nearly all actives have a fitted effect of over 55% in size
Target sequence (A8B2U2 whole entry, looked up): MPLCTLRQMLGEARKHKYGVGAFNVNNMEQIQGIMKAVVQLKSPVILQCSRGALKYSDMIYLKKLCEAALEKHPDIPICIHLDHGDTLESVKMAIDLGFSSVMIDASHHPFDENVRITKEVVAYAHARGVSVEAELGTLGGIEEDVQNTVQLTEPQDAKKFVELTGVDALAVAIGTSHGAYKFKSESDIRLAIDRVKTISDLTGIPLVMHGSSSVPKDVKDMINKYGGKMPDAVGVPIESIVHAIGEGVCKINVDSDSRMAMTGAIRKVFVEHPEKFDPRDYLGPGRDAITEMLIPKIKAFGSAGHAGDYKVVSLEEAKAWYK
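40 nM FBPA preincubated 10 min at RT with compound (up to 57.5 uM final), then substrate plus GAPDH/TPI/NAD/arsenate coupling and diaphorase/resazurin added. Fluorescence read after 20 min at RT, 525/598 nm.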
AmpC inh detg: inhibitors of E. coli AmpC beta-lactamase with detergent | 0.041% of 370,000 active | P00811 | AmpC hydrolysis of nitrocefin, absorbance 480 nm, 0.01% Triton | Potency, µM (titrated, usually from 114 µM), for inactives: at the top dose activity change, negative = inhibition, hits mostly inhibitors;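 also: 0% = no-compound wells and -100% = no-enzyme wells; nearly all actives have a fitted effect of over 25% in size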
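20 mM phosphate pH 7.0 + 0.01% (detergent screen) or 0.0001% Triton X-100; 5.3 nM AmpC reagent; cpd preinc 15 min RT; nitrocefin (800 uM stock) to start; A480 q20 s × 4 min; Activity was normalised to no-enzyme and no-compound control wells.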
NS1 inh: blocks influenza NS1 protein function. Potency, µM (top dose mostly 46.1 µM), for the others: at the top dose activity, positive = more growth. 0.4% of 270,000 active; calls by dose curve; also: actives are rising curves; nearly all actives have a fitted effect of over 50% in size
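A cell-based growth assay was used: compounds that relieve NS1-induced slow growth of budding yeast raise OD600. Assay medium was yeast nitrogen base with ammonium sulphate and -URA supplement, pH 6.0, with 2% galactose.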
Numbers without * were called inactive; ? = inconclusive; . = not tested or not shown; [ ] = another dose, or the depositor's remark. Sampled rows, rich in hits. Any-hit rate of the full collection: about 1.4%. Unless noted, calls follow the shape of the dose curve; as a rule, active = well fitted curve in the direction sought with a large enough effect; inconclusive = small, poorly fitted or top-dose-only effect, or another doubt; inactive = no such curve, though single readings can be large; an effect the other way counts as inactive or inconclusive. Potency is read from the fitted curve at half-maximal effect.

SMILES	AmpC no deterg	SARS PLpro yeast	Giardia FBPA inh	AmpC inh detg	NS1 inh
O=C(/C=C/c1ccc([N+](=O)[O-])cc1)Nc1cccc(C(=O)Nc2ccccc2C(=O)O)c1	35µM*	5%	2%	5%	11%
COc1cccc(N2C(=O)C3CC=C(Cl)CC3C2=O)c1 (stereo not given)	-7%	-3%	-4%	-10%	4%
O=C1C([N+](=O)[O-])=C(O)c2cccc3cccc1c23	-40%	2%	25µM*	?	9%
COc1cc(C(=O)O/N=C2/C=CC(=O)C(C)=C2C)cc(OC)c1OC	-19%	-2%	4µM*	-10%	2%
Cn1ncc2c(NNC(=O)c3ccc(Cl)c(Cl)c3)ncnc21	-14%	22%	20%	-4%	-8%
Cc1ccc(N2C(S)=C(C#N)C(=O)NC2c2cccs2)cc1 (stereo not given)	-2%	-2%	?	-9%	?
CCCOc1cc(N)ccc1C(=O)OCCN(CC)CC	-15%	.	-3%[21.7 µM]	?	.
COc1ccc(C(c2nnnn2C2CCCCC2)N2CCN(c3ccc(OC)cc3)CC2)cc1 (stereo not given)	49%	-8%	-3%	-3%	-8%
CCc1ccc(C2=NN(c3ccc(S(N)(=O)=O)cc3)C(c3ccc(F)cc3)C2)cc1 (stereo not given)	0.2µM*	-19%	-10%	0%	-10%
COc1cc(CNc2ccc3[nH]c(=O)[nH]c3c2)cc(Cl)c1OCC(=O)NC(C)(C)C	-21%	-3%	10µM*	-1%	-2%
CCOc1ccc(/C=C/C(=O)c2cc(Br)ccc(=O)c2O)cc1	32µM*	-82%	?	?	-28%
O=C(C[n+]1ccccc1)N/N=C/c1ccccc1[N+](=O)[O-]	-15%	-1%	-4%	-2%	3%
C=CCNc1nc(-c2cccc(OC)c2O)nc2ccccc12	-27%	5%	-1%	-16%	-7%
CCOC(=O)C(C)Sc1nnc(-c2ccccc2O)n1Cc1ccccc1 (stereo not given)	-18%	-6%	4%	-17%	-52%
Cc1onc(-c2ccccc2Cl)c1C(=O)N[C@@H]1C(=O)N2[C@@H]1SC(C)(C)[C@@H]2C(=O)O	0.79µM*	4%	.	0.35µM*	.
O=C(NC(Cc1cccc(F)c1)C(=O)O)C1CCCCC1 (stereo not given)	-4%	2%	.	6%	.
O=C(Nc1ccc(F)cc1F)Nc1sccc1-c1nc2ccccc2s1	7.9µM*	1%	?	7%	7%
CCOC(=O)/C(C#N)=C1/C(=O)N(Cc2ccccc2)c2ccccc21	-37%	-20%	10µM*	-4%	.
COc1ccc(Br)cc1/C=C/C(=O)NC(=S)Nc1ccc(CN2CCOCC2)cc1	24%	-18%	-13%	-11%	3%
O=C1C=C(Nc2ccc(F)cc2)c2ccccc2C1=O	-22%	-1%	.	-16%	.
CCOC(=O)c1c(NC(C)=O)sc2c(OCC(O)CNC(C)(C)C)c(Br)ccc12 (stereo not given)	-26%	0%	0%	-4%	0%
O=C(NCc1ccco1)C1CCN(c2nnc(-n3cccc3)s2)CC1	0.79µM*	23%	8%	4%	-17%
CCOC(=O)c1c(C)oc2ccc(OC(=O)COc3c(F)c(F)c(F)c(F)c3F)cc12	-11%	-53%	2%	-17%	-39%
NC(=O)C1CCN(c2c([N+](=O)[O-])cc(C(F)(F)F)cc2[N+](=O)[O-])CC1	18%	0%	5%	-5%	-2%
COc1cc(C2NC(=S)NC(C)=C2C(=O)c2ccccc2)ccc1O (stereo not given)	14µM*	0%	1%	-5%	25%
SMILES	AmpC no deterg	SARS PLpro yeast	Giardia FBPA inh	AmpC inh detg	NS1 inh
O=C(Cc1cc(=O)[nH][nH]1)N/N=C/c1cccc(Cl)c1Cl	-54%	9%	3%	5%	10µM*
Cc1ccc(-c2[nH]ncc2/C=N/n2c(COc3ccccc3C)nc3ccccc3c2=O)cc1	8.9µM*	6%	7%	-9%	13%
CCCCC(=O)NC(=S)Nc1ccc(S(=O)(=O)N2CCCC2)cc1	13µM*	8%	-16%	-11%	9%
Cc1nn(-c2ccc(F)cc2)c(Cl)c1/C=N/NC(=O)c1cccs1	28µM*	-10%	5%	-1%	9%
Cc1ccccc1CNC(=O)CCCC(=O)n1nc(C)c2ccccc21	20%	-8%	0%	-4%	-29%
Cc1ccc(C2CC2C(=O)NNC(=S)Nc2cccc(Cl)c2)cc1 (stereo not given)	-28%	14µM*	5%	4%	-26%
CCOC(=O)c1c(/N=C/c2c(O)n(-c3ccccc3F)c(=S)[nH]c2=O)sc2c1CCCC2	-43%	10%	18µM*	?	-2%
CCCCCC(=O)Nc1nnn(CCC)n1	3%	7%	6%	-8%	-4%
O=[N+]([O-])c1ccc(/C=N/NC(=S)Nc2ccc(Cl)cc2Cl)s1	14µM*	-7%	-27%	-4%	-153%
COCCNC(=S)NN=C1CCC(c2ccccc2)CC1 (stereo not given)	154%	10%	?	-10%	13%
Cc1cccc(-n2c(O)c(C=Nc3ccccc3O)c3ccccc3c2=O)n1	69%	-2%	-6%	5%	-21%
CCOc1ccc(C(=O)CCC(=O)O)cc1	-15%	1%	-2%	-10%	-1%
COc1ccc(OC)c(S(=O)(=O)N2CCN(c3c(C)cccc3C)CC2)c1	40µM*	-8%	-14%	?	-44%
COc1ccc(C(=O)NC(=S)NNC(=O)c2cnccn2)cc1	-12%	-26%	?	-3%	-1%
CCNC(=O)COC(=O)c1cc(-c2ccco2)nc2ccccc12	-22%	-1%	-7%	0%	5%
Cn1c(=O)[nH]c(=O)c2c1nc(Br)n2CCCc1ccccc1	-16%	1%	-6%	?	9%
N#CC1=C(N)Nc2nc3ccccc3n2C1c1ccc(Cl)cc1 (stereo not given)	13µM*	-16%	3%	?	1%
COC(=O)c1ccc(CN(c2ccc(C(=O)O)c(O)c2)S(=O)(=O)c2ccc(Cl)c([N+](=O)[O-])c2)cc1	7.9µM*	-2%	-2%	-4%	-1%
COc1cc(CNCc2ccncc2)cc(Br)c1OCc1ccccc1F	122%	-1%	-28%	?	-10%
Cc1ccc(NC(=S)Nc2cccnc2)c(S(=O)(=O)N2CCCCC2)c1	14µM*	0%	-9%	-14%	.
O=C(CCCN1C(=O)c2cccc3cccc(c23)C1=O)N1CCN(c2ncccn2)CC1	-12%	0%	2%	3%	2%
Cc1nc(N=Nc2cc([N+](=O)[O-])ccc2Cl)c(COP(=O)(O)O)c(C=O)c1O	.	.	22µM*	.	.
CN(C)c1ccc(/C=C2/C(=O)NC(=O)N(CCc3ccc(F)cc3)C2=O)cc1	-45%	-9%	0%	-9%	-16%
CCN(CC)S(=O)(=O)c1cccc(NC(=O)CCNC(=O)c2ccc([N+](=O)[O-])cc2)c1	-4%	3%	0%	2%	-42%
COCCOC(=O)c1c(NC(=O)CNC2CCCc3ccccc32)sc(C(N)=O)c1C (stereo not given)	-29%	0%	0%	-1%	3%
Cc1cccc(NC(=O)c2ccc3c(=O)n4c(nc3c2)CCCCC4)n1	-16%	-8%	.	-15%	.
Nc1cc([N+](=O)[O-])ccc1Nc1ccc(O)cc1	32µM*	0%	-17%	1%	-49%

From PubChem
